Assay results taken from the supplement of paper PMC10849652.
Targets with a hit are over-represented here; the source holds about 7,900 in all. About 0.6% of all pairs of compound and target were hits.

Columns and labels:
Assay in all cases: log2 fold change, soluble protein after heating vs DMSO (PISA); higher = thermal stabilisation; K562 cells, 10 uM, 30 min; active = over 0.2 and 3.5 SD of the protein, either way, in both replicates (recomputed)
[1] = compound: CS(=O)(=O)c1ccc(-c2cnc(N)c(C(=O)Nc3ccccc3)n2)cc1
Summary of the method: (§1)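 K562 cells at 2×10^6 cells/mL were given 10 μM compound for 30 min. Aliquots then went through 3 min of heating across 48°C-58°C, were pooled, and were extracted in PBS with 0.5% NP-40 at 4°C, and the supernatant after 21,000xg for 90 min was quantified by TMTpro 16plex LC-MS/MS with channel sums equalised. Thermal stability relative to control samples, from duplicates, is given as log2 fold change.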

crizotinib = compound: C[C@@H](Oc1cc(-c2cnn(C3CCNCC3)c2)cnc1N)c1c(Cl)ccc(F)c1Cl [crizotinib]
Summary of the method: as §1

[2] = compound: C[C@@H]1COCCN1C2=NC(=NC(=C2)C3(CC3)S(=O)(=O)C)C4=C5C=CNC5=CC=C4
Summary of the method: as §1

[3] = compound: C[C@H](C1=CC=C(C=C1)C(=O)NC2=C3C=CNC3=NC=C2)N
Summary of the method: as §1

duvelisib = compound: C[C@H](Nc1ncnc2nc[nH]c12)c1cc2cccc(Cl)c2c(=O)n1-c1ccccc1 [duvelisib]
Summary of the method: as §1

gandotinib = compound: Cc1cc(Nc2cc(CN3CCOCC3)c3nc(C)c(Cc4ccc(Cl)cc4F)n3n2)n[nH]1 [gandotinib]
Summary of the method: as §1

tozasertib = compound: Cc1cc(Nc2cc(N3CCN(C)CC3)nc(Sc3ccc(NC(=O)C4CC4)cc3)n2)n[nH]1 [tozasertib]
Summary of the method: as §1

[4] = compound: Cc1cc(SCc2sc(-c3ccc(C(F)(F)F)cc3)nc2C)ccc1OCC(=O)O
Summary of the method: as §1

doramapimod = compound: Cc1ccc(-n2nc(C(C)(C)C)cc2NC(=O)Nc2ccc(OCCN3CCOCC3)c3ccccc23)cc1 [doramapimod]
Summary of the method: as §1

ispinesib = compound: Cc1ccc(C(=O)N(CCCN)[C@@H](c2nc3cc(Cl)ccc3c(=O)n2Cc2ccccc2)C(C)C)cc1 [ispinesib]
Summary of the method: as §1

bafetinib = compound: Cc1ccc(NC(=O)c2ccc(CN3CC[C@H](N(C)C)C3)c(C(F)(F)F)c2)cc1Nc1nccc(-c2cncnc2)n1 [bafetinib]
Summary of the method: as §1

[5] = compound: Cc1cccc(CC(=O)N2CCc3c2ccc(-c2cn(C)c4ncnc(N)c24)c3F)n1
Summary of the method: as §1

nilotinib = compound: Cc1cn(-c2cc(NC(=O)c3ccc(C)c(Nc4nccc(-c5cccnc5)n4)c3)cc(C(F)(F)F)c2)cn1 [nilotinib]
Summary of the method: as §1

[6] = compound: Cc1nc(Nc2n[nH]c3c2CN(C(=O)N[C@H](CN(C)C)c2ccccc2)C3(C)C)c2sccc2n1
Summary of the method: as §1

dasatinib = compound: Cc1nc(Nc2ncc(C(=O)Nc3c(C)cccc3Cl)s2)cc(N2CCN(CCO)CC2)n1 [dasatinib]
Summary of the method: as §1

[7] = compound: Cc1ncc(-c2ccnc(Nc3ccc(S(C)(=O)=O)cc3)n2)n1C(C)C
Summary of the method: as §1

[8] = compound: Cn1cc(-c2ccc3c(c2)CCN3C(=O)Cc2cccc(C(F)(F)F)c2)c2c(N)ncnc21
Summary of the method: as §1

[9] = compound: Cn1cc(-c2ccc3nnc(C(F)(F)c4ccc5ncccc5c4)n3n2)cn1
Summary of the method: as §1

tipifarnib = compound: Cn1cncc1[C@@](N)(c1ccc(Cl)cc1)c1ccc2c(c1)c(-c1cccc(Cl)c1)cc(=O)n2C [tipifarnib]
Summary of the method: as §1

mubritinib = compound: FC(F)(F)c1ccc(/C=C/c2nc(COc3ccc(CCCCn4ccnn4)cc3)co2)cc1 [mubritinib]
Summary of the method: as §1

Measured: log2 fold change

RBM39 (UniProt Q14498)
active: [6] -1.03
inactive: [1] -0.043 | crizotinib -0.114 | [2] 0.033 | [3] -0.01 | duvelisib -0.012 | gandotinib -0.052 | tozasertib 0.081 | [4] 0.036 | doramapimod -0.02 | ispinesib -0.032 | bafetinib 0.046 | [5] 0.082 | nilotinib -0.027 | dasatinib -0.1 | [7] 0.055 | [8] -0.041 | [9] -0.012 | tipifarnib -0.03 | mubritinib -0.043

RTN4IP1 (UniProt Q8WWV3)
UniProt Q8WWV3, sequence (Q8WWV3 whole entry, looked up): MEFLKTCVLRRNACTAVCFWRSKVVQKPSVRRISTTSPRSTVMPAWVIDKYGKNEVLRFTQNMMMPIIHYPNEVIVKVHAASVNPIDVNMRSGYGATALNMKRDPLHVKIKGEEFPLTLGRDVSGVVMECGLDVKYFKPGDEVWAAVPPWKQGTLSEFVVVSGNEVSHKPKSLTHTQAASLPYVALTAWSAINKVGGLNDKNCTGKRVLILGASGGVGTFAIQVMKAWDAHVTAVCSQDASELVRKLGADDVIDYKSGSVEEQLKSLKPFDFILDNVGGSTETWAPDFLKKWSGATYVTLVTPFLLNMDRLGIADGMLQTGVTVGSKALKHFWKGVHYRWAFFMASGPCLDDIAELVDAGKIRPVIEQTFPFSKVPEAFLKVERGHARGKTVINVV
inactive: [1] 0.015 | crizotinib -0.084 | [2] 0.064 | [3] -0.045 | duvelisib 0.276 | gandotinib 0.117 | tozasertib -0.108 | [4] 0.225 | doramapimod 0.041 | ispinesib -0.137 | bafetinib -0.178 | [5] -0.07 | nilotinib 0.171 | [6] -0.194 | dasatinib 0.189 | [7] -0.008 | [8] 0.121 | [9] 0.168 | tipifarnib 0.041 | mubritinib 0.122

RNF187 (UniProt Q5TA31)
UniProt Q5TA31, sequence (Q5TA31 whole entry, looked up): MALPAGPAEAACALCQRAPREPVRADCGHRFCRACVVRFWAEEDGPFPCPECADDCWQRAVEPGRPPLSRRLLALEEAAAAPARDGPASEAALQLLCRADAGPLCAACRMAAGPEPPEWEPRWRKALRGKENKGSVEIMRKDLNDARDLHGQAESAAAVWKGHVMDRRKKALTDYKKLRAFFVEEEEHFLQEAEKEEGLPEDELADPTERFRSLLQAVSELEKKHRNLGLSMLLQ
inactive: [1] -0.097 | crizotinib -0.018 | [2] -0.019 | [3] -0.027 | duvelisib 0.015 | gandotinib -0.111 | tozasertib -0.069 | [4] 0.038 | doramapimod 0.015 | ispinesib 0.191 | bafetinib 0.009 | [5] 0.088 | nilotinib 0.029 | [6] -0.041 | dasatinib 0.022 | [7] -0.001 | [8] -0.105 | [9] 0.006 | tipifarnib -0.07 | mubritinib 0.102

RHEB (UniProt Q15382)
UniProt Q15382, sequence (Q15382 whole entry, looked up): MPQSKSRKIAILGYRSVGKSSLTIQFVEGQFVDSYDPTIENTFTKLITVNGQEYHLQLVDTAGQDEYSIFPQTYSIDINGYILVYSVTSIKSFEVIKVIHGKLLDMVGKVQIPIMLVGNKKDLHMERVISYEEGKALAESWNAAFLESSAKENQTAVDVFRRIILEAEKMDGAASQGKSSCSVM
inactive: [1] -0.001 | crizotinib 0.038 | [2] 0.096 | [3] -0.041 | duvelisib 0.021 | gandotinib -0.097 | tozasertib -0.025 | [4] -0.009 | doramapimod -0.018 | ispinesib 0.042 | bafetinib 0.01 | [5] 0.004 | nilotinib -0.027 | [6] 0.001 | dasatinib 0.004 | [7] 0.04 | [8] 0.035 | [9] 0.001 | tipifarnib -0.042 | mubritinib 0.004

RPS6KA3 (UniProt P51812)
active: [6] -0.798
inactive: [1] 0.023 | crizotinib -0.107 | [2] 0.024 | [3] -0.177 | duvelisib 0.02 | gandotinib -0.019 | tozasertib 0.103 | [4] 0.032 | doramapimod -0.066 | ispinesib -0.017 | bafetinib -0.065 | [5] 0.046 | nilotinib 0.035 | dasatinib -0.195 | [7] -0.019 | [8] -0.022 | [9] 0.031 | tipifarnib -0.028 | mubritinib 0.02

RSRC2 (UniProt Q7L4I2)
UniProt Q7L4I2, sequence (Q7L4I2 whole entry, looked up): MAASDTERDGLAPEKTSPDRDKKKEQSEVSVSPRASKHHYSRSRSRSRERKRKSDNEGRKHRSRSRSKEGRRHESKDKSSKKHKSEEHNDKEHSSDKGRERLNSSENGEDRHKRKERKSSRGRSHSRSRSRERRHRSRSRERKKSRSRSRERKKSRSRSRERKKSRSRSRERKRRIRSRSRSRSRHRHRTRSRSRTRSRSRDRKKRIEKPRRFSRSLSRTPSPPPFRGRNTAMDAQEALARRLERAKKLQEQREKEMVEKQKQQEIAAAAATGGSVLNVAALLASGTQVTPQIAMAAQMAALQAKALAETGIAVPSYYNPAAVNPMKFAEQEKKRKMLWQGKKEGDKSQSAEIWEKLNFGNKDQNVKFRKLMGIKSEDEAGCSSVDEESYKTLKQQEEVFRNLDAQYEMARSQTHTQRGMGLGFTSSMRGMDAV
inactive: [1] 0.02 | crizotinib 0.022 | [2] -0.018 | [3] -0.095 | duvelisib 0.002 | gandotinib 0.052 | tozasertib -0.058 | [4] -0.039 | doramapimod -0.022 | ispinesib 0.087 | bafetinib -0.091 | [5] -0.091 | nilotinib 0 | dasatinib 0.002 | [7] -0.028 | [8] -0.007 | [9] -0.056 | tipifarnib 0.012 | mubritinib 0.02
active: [6] -2.11

RFC3 (UniProt P40938)
UniProt P40938, sequence (P40938 whole entry, looked up): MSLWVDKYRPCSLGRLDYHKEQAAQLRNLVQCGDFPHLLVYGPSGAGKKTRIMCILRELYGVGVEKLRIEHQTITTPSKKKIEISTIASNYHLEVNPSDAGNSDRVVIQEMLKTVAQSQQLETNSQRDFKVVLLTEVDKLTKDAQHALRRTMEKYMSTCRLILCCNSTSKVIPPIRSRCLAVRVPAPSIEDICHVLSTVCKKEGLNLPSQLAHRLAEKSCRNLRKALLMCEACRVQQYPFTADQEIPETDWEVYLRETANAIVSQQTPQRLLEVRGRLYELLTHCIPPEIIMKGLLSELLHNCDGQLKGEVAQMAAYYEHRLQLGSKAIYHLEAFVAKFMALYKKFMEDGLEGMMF
inactive: [1] 0.029 | crizotinib 0.016 | [2] 0.163 | [3] 0.071 | duvelisib 0.032 | gandotinib -0.042 | tozasertib -0.004 | [4] 0.061 | doramapimod -0.005 | ispinesib 0.067 | bafetinib -0.035 | [5] 0.049 | nilotinib -0.016 | [6] -0.017 | dasatinib -0.032 | [7] -0.011 | [8] 0.053 | [9] -0.01 | tipifarnib -0.051 | mubritinib 0.045

RPL38 (UniProt P63173)
inactive: [1] -0.039 | crizotinib -0.069 | [3] 0.077 | duvelisib -0.064 | gandotinib 0.144 | tozasertib -0.017 | [4] -0.008 | doramapimod 0.017 | ispinesib -0.093 | bafetinib 0.089 | [5] 0.01 | nilotinib 0.026 | [6] 0.155 | dasatinib 0.057 | [7] -0.003 | [8] -0.023 | [9] -0.022 | tipifarnib -0.021 | mubritinib 0.006
active: [2] -0.258

RPS6KA2 isoform 2 (UniProt Q15349)
UniProt Q15349, sequence (Q15349 whole entry, looked up): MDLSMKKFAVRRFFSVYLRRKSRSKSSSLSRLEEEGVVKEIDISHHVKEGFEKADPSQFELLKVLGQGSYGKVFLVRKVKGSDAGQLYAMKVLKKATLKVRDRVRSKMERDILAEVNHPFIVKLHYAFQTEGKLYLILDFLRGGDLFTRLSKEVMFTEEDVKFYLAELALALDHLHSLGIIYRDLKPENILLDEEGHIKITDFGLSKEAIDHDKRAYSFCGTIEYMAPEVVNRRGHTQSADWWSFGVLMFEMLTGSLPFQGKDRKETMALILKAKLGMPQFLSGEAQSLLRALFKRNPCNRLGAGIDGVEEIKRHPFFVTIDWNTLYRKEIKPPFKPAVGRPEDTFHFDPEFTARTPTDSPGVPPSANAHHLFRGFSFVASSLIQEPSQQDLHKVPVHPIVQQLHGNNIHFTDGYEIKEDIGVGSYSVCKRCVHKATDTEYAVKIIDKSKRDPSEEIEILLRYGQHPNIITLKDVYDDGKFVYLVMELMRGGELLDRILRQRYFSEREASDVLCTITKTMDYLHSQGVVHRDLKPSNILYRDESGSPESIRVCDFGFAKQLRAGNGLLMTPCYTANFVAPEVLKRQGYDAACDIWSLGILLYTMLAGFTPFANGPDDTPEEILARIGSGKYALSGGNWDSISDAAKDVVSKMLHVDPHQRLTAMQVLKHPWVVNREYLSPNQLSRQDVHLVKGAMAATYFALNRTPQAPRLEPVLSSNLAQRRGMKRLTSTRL
inactive: [1] 0.026 | crizotinib -0.148 | [2] 0.128 | [3] -0.057 | duvelisib 0.047 | gandotinib -0.048 | tozasertib 0.042 | [4] 0.063 | doramapimod -0.057 | ispinesib -0.058 | bafetinib -0.112 | [5] 0.15 | nilotinib 0.008 | dasatinib -0.228 | [7] -0.013 | [8] 0.001 | [9] 0.021 | tipifarnib -0.069 | mubritinib 0.085
active: [6] -0.571

RSRC1 (UniProt Q96IZ7)
UniProt Q96IZ7, sequence (Q96IZ7 whole entry, looked up): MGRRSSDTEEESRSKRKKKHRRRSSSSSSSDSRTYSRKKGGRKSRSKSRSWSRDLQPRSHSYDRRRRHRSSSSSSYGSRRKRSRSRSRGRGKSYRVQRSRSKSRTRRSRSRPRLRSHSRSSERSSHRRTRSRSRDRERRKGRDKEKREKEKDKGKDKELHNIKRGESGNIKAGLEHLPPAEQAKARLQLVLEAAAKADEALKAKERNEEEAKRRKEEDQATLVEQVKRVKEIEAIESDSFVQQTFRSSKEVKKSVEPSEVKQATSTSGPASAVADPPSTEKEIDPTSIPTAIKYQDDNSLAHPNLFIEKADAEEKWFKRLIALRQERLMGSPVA
inactive: [1] 0.007 | crizotinib -0.059 | [2] 0.027 | duvelisib 0.086 | gandotinib 0.176 | tozasertib -0.079 | [4] -0.034 | doramapimod 0.051 | ispinesib 0.037 | bafetinib 0.042 | [5] -0.05 | nilotinib 0.06 | dasatinib 0.028 | [7] -0.024 | [8] 0.003 | [9] -0.021 | tipifarnib 0.038 | mubritinib 0.012
active: [3] -0.386 | [6] -2.01

SLC1A5 (UniProt Q15758)
UniProt Q15758, sequence (Q15758 whole entry, looked up): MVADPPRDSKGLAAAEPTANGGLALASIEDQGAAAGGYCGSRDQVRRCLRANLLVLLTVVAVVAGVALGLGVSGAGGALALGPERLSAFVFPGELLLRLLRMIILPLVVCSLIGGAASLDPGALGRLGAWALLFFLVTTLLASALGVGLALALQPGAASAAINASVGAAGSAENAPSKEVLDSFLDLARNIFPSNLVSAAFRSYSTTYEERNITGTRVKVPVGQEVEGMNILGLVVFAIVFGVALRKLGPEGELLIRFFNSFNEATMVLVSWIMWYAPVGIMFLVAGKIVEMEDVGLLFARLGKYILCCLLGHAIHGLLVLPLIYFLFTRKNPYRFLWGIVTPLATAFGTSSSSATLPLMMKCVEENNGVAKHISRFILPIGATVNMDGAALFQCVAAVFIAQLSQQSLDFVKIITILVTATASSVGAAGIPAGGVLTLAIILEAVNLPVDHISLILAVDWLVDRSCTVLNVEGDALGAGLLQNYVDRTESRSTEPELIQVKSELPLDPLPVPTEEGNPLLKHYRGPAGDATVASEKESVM
inactive: [1] 0.026 | crizotinib 0.13 | [2] 0.072 | [3] -0.186 | duvelisib 0.044 | gandotinib -0.105 | tozasertib -0.064 | [4] -0.091 | doramapimod -0.007 | ispinesib 0.167 | bafetinib 0.041 | [5] 0.004 | nilotinib 0.067 | [6] 0.023 | dasatinib 0.023 | [7] 0.014 | [8] 0.035 | [9] -0.032 | tipifarnib 0.026 | mubritinib 0.052

RRAS2 isoform 4 (UniProt P62070)
UniProt P62070, sequence (P62070 whole entry, looked up): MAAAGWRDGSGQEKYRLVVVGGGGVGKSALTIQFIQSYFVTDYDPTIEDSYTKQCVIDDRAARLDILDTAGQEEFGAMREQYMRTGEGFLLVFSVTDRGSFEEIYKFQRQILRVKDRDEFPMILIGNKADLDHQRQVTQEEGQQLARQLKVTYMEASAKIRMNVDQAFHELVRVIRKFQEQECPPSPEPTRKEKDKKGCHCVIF
inactive: [1] 0.044 | crizotinib 0.162 | [2] -0.001 | [3] -0.152 | duvelisib -0.002 | gandotinib -0.016 | tozasertib -0.048 | [4] -0.042 | doramapimod 0.012 | ispinesib -0.019 | bafetinib -0.05 | [5] -0.082 | nilotinib 0.111 | [6] -0.021 | dasatinib 0.066 | [7] 0.025 | [8] 0.062 | [9] -0.03 | tipifarnib 0.088 | mubritinib -0.025

RBM12 (UniProt Q9NTZ6)
UniProt Q9NTZ6, sequence (Q9NTZ6 whole entry, looked up): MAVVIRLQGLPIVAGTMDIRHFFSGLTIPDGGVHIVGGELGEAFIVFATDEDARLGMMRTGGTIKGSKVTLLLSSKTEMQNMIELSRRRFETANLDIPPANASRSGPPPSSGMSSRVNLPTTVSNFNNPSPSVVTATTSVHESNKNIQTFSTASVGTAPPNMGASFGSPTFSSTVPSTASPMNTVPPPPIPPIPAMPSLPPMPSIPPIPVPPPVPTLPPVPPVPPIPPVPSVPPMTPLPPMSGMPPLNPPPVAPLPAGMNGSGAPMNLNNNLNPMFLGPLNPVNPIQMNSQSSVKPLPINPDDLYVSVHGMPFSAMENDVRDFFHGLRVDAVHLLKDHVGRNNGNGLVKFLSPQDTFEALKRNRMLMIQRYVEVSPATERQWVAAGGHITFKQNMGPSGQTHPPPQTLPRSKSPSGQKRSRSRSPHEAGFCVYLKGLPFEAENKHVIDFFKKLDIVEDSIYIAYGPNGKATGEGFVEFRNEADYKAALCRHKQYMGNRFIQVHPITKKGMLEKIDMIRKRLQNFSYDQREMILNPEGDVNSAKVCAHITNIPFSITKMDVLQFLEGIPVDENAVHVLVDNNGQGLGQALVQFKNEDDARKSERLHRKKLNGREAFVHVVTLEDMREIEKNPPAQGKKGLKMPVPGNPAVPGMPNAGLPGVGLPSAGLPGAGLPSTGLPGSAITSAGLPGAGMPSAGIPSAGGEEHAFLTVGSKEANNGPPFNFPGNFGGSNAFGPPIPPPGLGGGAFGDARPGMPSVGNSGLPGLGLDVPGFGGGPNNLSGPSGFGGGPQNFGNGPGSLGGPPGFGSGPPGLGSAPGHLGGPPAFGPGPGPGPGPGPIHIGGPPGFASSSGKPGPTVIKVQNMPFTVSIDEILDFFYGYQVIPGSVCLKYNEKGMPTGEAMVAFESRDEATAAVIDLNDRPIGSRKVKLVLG
inactive: [1] 0.079 | crizotinib 0.005 | [2] 0.16 | [3] -0.109 | duvelisib 0.011 | gandotinib -0.132 | tozasertib 0.04 | [4] 0.1 | doramapimod -0.076 | ispinesib 0.008 | bafetinib 0.026 | [5] 0.046 | nilotinib -0.108 | [6] -0.227 | dasatinib -0.287 | [7] -0.09 | [8] 0.048 | [9] 0.015 | tipifarnib -0.061 | mubritinib 0.032

RALA (UniProt P11233)
UniProt P11233, sequence (P11233 whole entry, looked up): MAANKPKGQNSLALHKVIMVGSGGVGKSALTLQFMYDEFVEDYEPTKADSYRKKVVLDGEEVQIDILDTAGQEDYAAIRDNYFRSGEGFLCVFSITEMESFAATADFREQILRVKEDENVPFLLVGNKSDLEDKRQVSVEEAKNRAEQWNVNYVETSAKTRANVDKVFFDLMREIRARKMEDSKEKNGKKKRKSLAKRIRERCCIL
inactive: [1] 0.026 | crizotinib 0.112 | [2] 0.088 | [3] -0.097 | duvelisib -0.046 | gandotinib -0.001 | tozasertib 0.016 | [4] -0.009 | doramapimod -0.009 | ispinesib 0.03 | bafetinib -0.026 | [5] 0.178 | nilotinib 0.064 | [6] -0.012 | dasatinib 0.027 | [7] -0.026 | [8] 0.014 | [9] 0.043 | tipifarnib -0.06 | mubritinib 0.015

RPS3A (UniProt P61247)
inactive: [1] -0.064 | crizotinib 0.022 | [2] -0.182 | [3] 0.196 | duvelisib -0.09 | gandotinib 0.175 | tozasertib 0.016 | [4] 0.029 | doramapimod 0.044 | ispinesib -0.072 | bafetinib 0.243 | [5] -0.031 | nilotinib 0 | [6] 0.201 | dasatinib 0.099 | [7] -0.033 | [8] -0.127 | [9] -0.045 | tipifarnib 0.096 | mubritinib -0.058

RHOA (UniProt P61586)
UniProt P61586, sequence (P61586 whole entry, looked up): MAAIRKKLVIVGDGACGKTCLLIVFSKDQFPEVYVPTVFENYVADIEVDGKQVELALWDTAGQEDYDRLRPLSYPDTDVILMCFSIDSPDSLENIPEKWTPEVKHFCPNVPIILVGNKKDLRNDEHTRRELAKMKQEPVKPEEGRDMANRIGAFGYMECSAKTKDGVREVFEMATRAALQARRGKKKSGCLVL
inactive: [1] 0.028 | crizotinib 0.098 | [2] -0.317 | [3] -0.101 | duvelisib -0.066 | gandotinib 0.022 | tozasertib -0.024 | [4] -0.035 | doramapimod -0.082 | ispinesib 0.219 | bafetinib -0.149 | [5] -0.051 | nilotinib 0.154 | [6] 0.001 | dasatinib 0.001 | [7] 0.014 | [8] 0.04 | [9] 0.012 | tipifarnib 0 | mubritinib 0.029
